High-throughput results as filed in PubChem BioAssay.
D1 antagonist: Antagonist of Human D 1 Dopamine Receptor: qHTS. HEK293 TREx D1 cells, calcium flux, dopamine EC80; hits give low values. activity change, negative = inhibition, % at 10 µM. D(1A) dopamine receptor (Homo sapiens), P21728. 3.2% of 360,000 active; in the data active means activity change below about -30%; further: on the % scale 0 is the no-effect control and ±100 the full control effect
Target sequence (P21728 whole entry, looked up): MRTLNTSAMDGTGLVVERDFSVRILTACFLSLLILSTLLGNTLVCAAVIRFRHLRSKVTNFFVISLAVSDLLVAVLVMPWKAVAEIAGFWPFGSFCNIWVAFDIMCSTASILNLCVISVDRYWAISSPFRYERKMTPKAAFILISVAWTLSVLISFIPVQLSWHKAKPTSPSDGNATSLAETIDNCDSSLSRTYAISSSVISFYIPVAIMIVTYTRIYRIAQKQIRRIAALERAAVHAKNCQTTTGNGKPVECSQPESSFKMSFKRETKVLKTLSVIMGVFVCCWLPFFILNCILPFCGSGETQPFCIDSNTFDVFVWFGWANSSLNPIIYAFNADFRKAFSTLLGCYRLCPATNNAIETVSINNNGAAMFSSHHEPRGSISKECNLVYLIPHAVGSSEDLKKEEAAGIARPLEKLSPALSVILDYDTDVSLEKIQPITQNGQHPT
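Using tetracycline-induced force-coupled D1 Hek293 cells and a calcium dye, signals were followed for 180 s after compound, then for 180 s after EC80 dopamine, to detect inhibitors.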
D1 ag: Allosteric Agonists of the Human D1 Dopamine Receptor: qHTS | D(1A) dopamine receptor (Homo sapiens), P21728 | HEK293 T-REx D1 cells, calcium flux, agonist mode | activation, % at 2 µM | 1% of 360,000 active | AID 504660, 2011; further: 0% is about no effect
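Tetracycline-induced HEK293 TREx D1 cells, force-coupled to calcium signalling, were dye-loaded with a no-wash calcium kit. Compound was pin-added after a 10 s baseline. Fluorescence was read kinetically at 1 cycle/s for 180 s, with calcium rises flagged as agonism.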
TRHR agonist: qHTS for Small Molecule Agonists and Allosteric Enhancers of Human TRH Receptor: Primary Screen for Agonists; TRHR cells, calcium flux fluo-8, FDSS agonist mode; activation, % at 2 µM; 0.18% of 360,000 active; AID 493084, 2011; further: 0% is about no effect
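Agonist-mode FDSS calcium read (Ex 480/Em 530, 1 s cycles) in 1536-well TRHR cells with fluo-8 dye, after 10-cycle baseline and 23 nL compound addition; TRH at EC20 (10 nM final) added afterwards for the enhancer phase.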
TRHR enhancer: qHTS for Small Molecule Agonists and Allosteric Enhancers of Human TRH Receptor: Primary Screen for Enhancers | 0.66% of 360,000 active | Thyrotropin-releasing hormone receptor (Homo sapiens), P34981 | enhancement, % at 2 µM | TRHR cells, fluo-8 calcium fluorescence, EC20 TRH enhancement; in the data active means enhancement above about 30%; further: 0% is about no effect
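Enhancer read-out: after compound pinning and an initial kinetic agonist-mode read, an EC20 of TRH (10 nM final) was injected and fluo-8 calcium signal (Ex 480/Em 530) followed at 1 s/cycle for 100 cycles in TRHR-expressing cells.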
D1 PAM: Potentiators of Human D1 Dopamine Receptor: qHTS; D(1A) dopamine receptor (Homo sapiens), P21728; HEK293 TREx D1 cells, calcium flux, dopamine EC20 potentiation; potentiation, % at 10 µM; 0.036% of 360,000 active; AID 504651, 2011; in the data active means potentiation above about 30%; further: 0% is about no effect
* = called active by the depositor; · = no result shown; ! = not confirmed by another sample. Most compounds without a hit are left out; they make up all but 4.7% or so of the library. Unless noted, no stated cut-off is given here; in the data, active means activation above about 30%; inactive means the rest.

SMILES	D1 antagonist	D1 ag	TRHR agonist	TRHR enhancer	D1 PAM
CCn1c(=O)c2cc(C(=O)N3CCN(c4cccc(Cl)c4)CC3)sc2c2ccccc21	6.7	2.6	0.5	-4.6	-4.5
Cc1cccn2c(=O)cc(COc3cccc(NC(=O)c4cccc(Cl)c4)c3)nc12	-14.0	-1.5	-0.4	5.3	-3.4
COc1ccc(C2CC(c3cccc(C)c3)n3nc(N)nc3N2)cc1 (stereo unspecified)	-30.9*	0.5	-0.4	10.2	0.3
Cc1ccc(C(=O)c2oc3ccccc3c2NC(=O)c2cc(-c3ccccc3)on2)cc1F	1.7	2.7	0.3	0.8	-0.5
COc1ccc(N(CC(=O)Nc2ccc(C)c(C)c2)S(=O)(=O)c2c(C)noc2C)cc1	-41.6*	4.4	1.0	21.9	-11.7
COc1ccccc1NC(=O)Cn1c(SCC(=O)NCc2ccccc2)nc2ccccc21	0.9	1.0	-1.1	-1.7	0.5
CN1CCN(c2ccc(S(=O)(=O)N3CCCCC3)cc2NC(=O)CCc2ccccc2)CC1	0.7	33.0*	4.0	-2.0	·
CC(C)(C)CN1CCNC(=O)C1CC(=O)NCCc1ccccc1F (stereo unspecified)	-1.6	3.2	1.3	31.2*	-8.0
COC(=O)c1ccc(NC(=O)CC2C(=O)N(c3cccc(OC)c3)C(=O)N2C(C)C)cc1 (stereo unspecified)	-31.9*	-1.4	-0.6	3.5	-3.2
COC(=O)C1=C(C)N(Cc2ccccc2)C(=NCc2ccc(OC)cc2)N[C@H]1c1cccc(F)c1	-5.3	26.6	5.1	-1.6	-4.8
CC(C)c1ccccc1NC(=S)NC1CCN(Cc2ccccc2)CC1	7.7	9.7	1.2	2.1	-3.6
CNc1ccccc1NC(=O)C1CCCN1C(=O)OCc1ccccc1 (stereo unspecified)	0.7	3.6	-0.3	3.7	7.9
O=C(CSc1nnc(Cc2ccccc2)n1-c1ccccc1)NNC(=O)Cc1ccccc1	3.2	3.2	0.1	31.4*	3.4
CCOC(=O)c1ccc(NS(=O)(=O)c2ccc3c(c2)OCCO3)cc1	-36.2*	24.6	2.8	15.1	-6.5
Cc1ccc(/C=C/c2onc(C)c2S(=O)(=O)N2CCC(C(=O)N3CCC(N(C)C(C)C)CC3)CC2)cc1	-19.9	21.4	2.1	-8.0	-1.4
C/C=C/C(=O)Nc1cccc(C2=NOC3(C2)C[C@H](C(N)=O)N(C(=O)/C=C/C)C3)c1 (stereo partly specified)	-41.8*	0.2	-0.6	2.6	-0.9
Cc1cccc(C(=O)NC(=S)Nc2cccc3nc(C)ccc23)c1	8.2	10.7	-0.7	-1.6	-0.8
Oc1c(C=C2N=c3ccccc3=N2)sc(=S)n1-c1ccccc1	-2.7	7.9	-1.0	3.4	-5.8
CCCCCS(=O)(=O)c1oc(-c2cccs2)nc1S(=O)(=O)c1ccc(C)cc1	-22.5	5.2	1.6	-4.7	-0.9
Cc1ccc(-n2nc(C)c(C(=O)NCCCN3CCN(c4ccccc4F)CC3)c2-n2cccc2)cc1	-46.7*	21.8	-0.7	6.6	-3.6
O=C(CCN1C(=O)c2ccccc2S1(=O)=O)NCc1ccccc1Cl	-20.0	3.9	-0.5	-0.3	-2.3
COc1ccc(NS(=O)(=O)c2cccc(-c3nnc(-c4ccccc4)o3)c2)cc1	-31.7*	-0.5	0.0	3.1	-2.5
COc1ccc(-c2nc(CSc3nc4ncccc4[nH]3)c(C)o2)cc1OC	-1.8	-0.3	-0.5	23.9	-1.6
COc1c(/C=N/Nc2ccc([N+](=O)[O-])cc2[N+](=O)[O-])c(C)nn1-c1ccccc1	-33.1*	0.1	-0.2	16.2	-0.1
COc1ccc(NC(=O)c2ccc3c(c2)N(Cc2cccc(Cl)c2)C(=O)c2ccccc2S3(=O)=O)cc1Cl	-10.4	6.1	0.4	-2.2	-1.6
Cc1nc(CN(C)C(=O)c2cc(COc3ccc4ncccc4c3)on2)cs1	-37.3*	15.9	0.7	-3.6	-2.0
CN1CCN(/N=C/c2nc(-c3ccccc3)n3ccccc23)CC1	-1.5	-1.3	-0.1	2.3	-6.1
Cc1ccnc(NC(=O)COc2ccc3c(c2)CCC3)c1	2.4	1.2	-0.8	-3.3	-5.0
